Inconclusive results are not listed. Values without a mark were called inactive. The call rests on the fitted dose curve; in most records, active means well fitted curve in either direction with a large enough effect (not every such curve was filed as active); inconclusive means small, poorly fitted or top-dose-only effect, or another doubt; inactive means flat fitted curve, though single readings scatter.
On the % scale 0 is the no-effect control and ±100 the full control effect.

The assay in a line: AP1 Signaling Pathway (AID 357).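 Further: ME-180 reporter cells stimulated with EGF at its EC50 level.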 The following applies: ME-180 (cervical carcinoma) AP-1-bla reporter, EGF-induced, beta-lactamase ratio, 5 h; at 17.2 µM (top of the series) unless noted. In outline: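 First, ME-180 AP-1-bla cells were cultured overnight at 37 °C in low-serum Opti-MEM. Next, titrated compounds with EC50 EGF were incubated 5 hours. Finally, CCF4 was added for 2.5 hours and the 460/530 nm ratio recorded.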
Take `c1cncc(-c2nnc3sc(-c4ccco4)nn23)c1`: the activity change, negative = inhibition is -2.13%.
Take `Cc1cccc(N2C(=O)CC(N3CCN(Cc4ccc(Cl)cc4)CC3)C2=O)c1` (stereo unspecified): the activity change, negative = inhibition is 1.23%.
On to `N#Cc1nc(COc2ccccc2F)oc1NCCCn1ccnc1`, for which the activity change, negative = inhibition is -26.4%.
Consider `Cc1cccc(N(CC(O)CN(C)C)S(=O)(=O)c2ccccc2)c1` (stereo unspecified), for which the activity change, negative = inhibition is -9.68%.
Take `Cn1c(OCc2cccnc2)nc2c1c(=O)n(Cc1ccc(Cl)cc1)c(=O)n2C`: the activity change, negative = inhibition is -16.3%.
Consider `CSc1nc2sc3c(c2c(=O)[nH]1)CCC(C)C3` (stereo unspecified), for which the activity change, negative = inhibition is 7%.
Take `COc1ccccc1N1CCN(C2CCN(C(=O)c3cccs3)CC2)CC1`: the activity change, negative = inhibition was 4.38%.
`C=CCc1cccc(/C=N/n2cnnc2)c1O`: the activity change, negative = inhibition was -1.43%.
For `O=S(=O)(c1ccc2ccccc2c1)N(CC(O)CN1CCOCC1)c1ccccc1` (stereo unspecified), the activity change, negative = inhibition is -11.7%.
Then `CC(C)c1[nH]c(=O)c(C#N)c2c1CSC(C)(C)C2`, with -3.98%; and `COc1cc(S(=O)(=O)N2CCN(c3ccc(F)cc3)CC2)ccc1Cl`, with 5.09%; and `O=C(O)CC1SC(=Nc2cccc(C(F)(F)F)c2)NC1=O` (stereo unspecified), with 7.22%.
Take `CCC(=O)NC1(C(F)(F)F)C(=O)Nc2c1c(=O)[nH]c(=O)n2Cc1ccco1` (stereo unspecified): the activity change, negative = inhibition was 6.62%.
As for `O=c1c(F)cn(C2CCCO2)c(=O)n1Cc1ccccc1Cl` (stereo unspecified), the activity change, negative = inhibition was 0.0939%.
With `CS(=O)(=O)c1ccc2nc(NC(NC(=O)c3ccco3)(C(F)(F)F)C(F)(F)F)sc2c1`, the activity change, negative = inhibition is -11.7%.
Regarding `CCn1c(SC(C)C(=O)O)nc2sc3c(c2c1=O)CCC3` (stereo unspecified), the activity change, negative = inhibition was 2.76%.

Values taken from PubChem BioAssay (NCATS).
